Assay [1] in a line: NCI Yeast Anticancer Drug Screen. Data for the rad50 strain (AID 155).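 Also: 0% = growth of vehicle-only cultures of the same strain.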 To be noted: S. cerevisiae rad50 strain growth inhibition, hits give high values. The procedure, abridged: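 Readout: growth inhibition relative to vehicle-treated cultures. Compound exposure was carried out in a genetically defined yeast strain deficient in DNA damage repair.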
Assay [2] is described as follows: NCI Yeast Anticancer Drug Screen. Data for the mec2-1 strain (AID 157). As to conditions: S. cerevisiae mec2-1 strain, hits give high values. The method, boiled down: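 Mutant yeast (mec2-1) grown with compound; growth inhibition relative to vehicle control reported.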
The nature of assay [3]: NCI Yeast Anticancer Drug Screen. Data for the sgs1 mgt1 strain (AID 161).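 Also: 0% = growth of cultures given vehicle only.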 To be noted: S. cerevisiae sgs1 mgt1 strain, hits give high values. The procedure, abridged:
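Compounds are added to genetically altered yeast, and growth is compared with cultures given vehicle alone to give percent inhibition.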

The nature of assay [4]: NCI Yeast Anticancer Drug Screen. Data for the cln2 rad14 strain (AID 165).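 Also: 0% = growth equal to vehicle treated cultures.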 To be noted: S. cerevisiae cln2 rad14 strain, hits give high values. The procedure, abridged: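 Readout is yeast growth inhibition versus vehicle-treated controls, using a strain with cln2 and rad14 alterations exposed to compound.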
A short description of assay [5]: NCI Yeast Anticancer Drug Screen. Data for the bub3 strain (AID 167). To be noted: S. cerevisiae bub3 mutant strain, hits give high values. The procedure, abridged: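 Readout: yeast growth inhibition, expressed relative to vehicle-only wells. The test organism is a mutant strain from a panel with lesions in DNA repair or checkpoint genes.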
A short description of assay [6]: NCI Yeast Anticancer Drug Screen. Data for the mlh1 rad18 strain (AID 175). To be noted: S. cerevisiae mlh1 rad18 strain growth inhibition, hits give high values. The procedure, abridged: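 Genetically defined yeast (DNA repair-deficient) exposed to compounds; growth inhibition determined relative to vehicle.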
Setting [7] is: at 5.0 µM (retest, dose inferred, filed as 0.5).
The mark [8] stands for this setting: at 50.0 µM (retest, dose inferred, filed as 5.0).

This is part of a sample that, as a whole, favours compounds with a hit. Of some 79,000 tested, about 15% had one in any assay. Unmarked numbers belong to inactive results. Activity calls are given as the source filed them. Rule as the data show it: active = growth inhibition above about 70%; inactive = the rest.

`O=C(O)C1C(C(=O)Nc2ccc3c(c2)Cc2ccccc2-3)C2(Cl)C(Cl)=C(Cl)C1(Cl)C2(Cl)Cl` (stereo unspecified): the growth inhibition in assay [1] (setting [7]) was 31%; in assay [1] (setting [8]), 99% (active); in assay [1] (at 50.0 µM) it was 98.4% (active); in assay [2] (setting [7]) it was 27%; in assay [2] (setting [8]) it was 99% (active); in assay [2] (at 50.0 µM), 98.7% (active). The growth inhibition is 47% in assay [3] (setting [7]); 99% (active) in assay [3] (setting [8]); 98.5% (active) in assay [3] (at 50.0 µM); 31% in assay [4] (setting [7]); 99% (active) in assay [4] (setting [8]); 98.3% (active) in assay [4] (at 50.0 µM). Also, the growth inhibition in assay [5] (setting [7]) is 14%; in assay [5] (setting [8]) it was 99% (active); in assay [5] (at 50.0 µM), 98.3% (active); in assay [6] (setting [7]) it was 46%; in assay [6] (setting [8]) it was 99% (active); in assay [6] (at 50.0 µM), 98.3% (active).

With `CCC(CO)Nc1nc2cc(Cl)ccc2c2ccc(Cl)cc12` (stereo unspecified), the growth inhibition was 19% in assay [1] (setting [7]); 98% (active) in assay [1] (setting [8]); 93.6% (active) in assay [1] (at 50.0 µM); 2% in assay [2] (setting [7]); 99% (active) in assay [2] (setting [8]); 94.8% (active) in assay [2] (at 50.0 µM). Besides, the growth inhibition in assay [3] (setting [7]) was 24%; in assay [3] (setting [8]), 97% (active); in assay [3] (at 50.0 µM), 95.6% (active); in assay [4] (setting [7]), -4%; in assay [4] (setting [8]), 97% (active); in assay [4] (at 50.0 µM) it was 89.8% (active). Also, the growth inhibition in assay [5] (setting [7]) was 11%; in assay [5] (setting [8]) it was 97% (active); in assay [5] (at 50.0 µM), 95.5% (active); in assay [6] (setting [7]) it was 20%; in assay [6] (setting [8]) it was 96% (active); in assay [6] (at 50.0 µM), 94% (active).

Turning to `COC(=O)C(=O)/C=C(/O)c1ccc(OC)cc1`, the growth inhibition was -16% in assay [1] (setting [7]); -1% in assay [1] (setting [8]); -2.15% in assay [1] (at 50.0 µM); -28% in assay [2] (setting [7]); -9% in assay [2] (setting [8]); -28.3% in assay [2] (at 50.0 µM). The growth inhibition in assay [3] (setting [7]) was -7%; in assay [3] (setting [8]), 5%; in assay [3] (at 50.0 µM), 43%; in assay [4] (setting [7]) it was -12%; in assay [4] (setting [8]), 18%; in assay [4] (at 50.0 µM), 4.15%. Further, the growth inhibition in assay [5] (setting [7]) is -4%; in assay [5] (setting [8]), 24%; in assay [5] (at 50.0 µM) it was 9.85%; in assay [6] (setting [7]), -34%; in assay [6] (setting [8]), 38%; in assay [6] (at 50.0 µM), -26.5%.

Consider `CCOC(=O)c1ccc(NC(=O)O/N=C(/Cl)CC)cc1`, for which the growth inhibition was 4% in assay [1] (setting [7]); 83% (active) in assay [1] (setting [8]); 67% in assay [1] (at 50.0 µM); -7% in assay [2] (setting [7]); 71% (active) in assay [2] (setting [8]); 78.5% (active) in assay [2] (at 50.0 µM). Besides, the growth inhibition in assay [3] (setting [7]) was -26%; in assay [3] (setting [8]) it was 75% (active); in assay [3] (at 50.0 µM), 80.1% (active); in assay [4] (setting [7]), 35%; in assay [4] (setting [8]), 51%; in assay [4] (at 50.0 µM), 64.8%. Further, the growth inhibition was -40% in assay [5] (setting [7]); 51% in assay [5] (setting [8]); 63.8% in assay [5] (at 50.0 µM); 8% in assay [6] (setting [7]); 86% (active) in assay [6] (setting [8]); 69.7% in assay [6] (at 50.0 µM).

Regarding `OCc1cc2c([nH]c3ccccc32)c(C(O)CO)n1` (stereo unspecified), the growth inhibition was -2% in assay [1] (setting [7]); -6% in assay [1] (setting [8]); 92.9% (active) in assay [1] (at 50.0 µM); 0% in assay [2] (setting [7]); -3% in assay [2] (setting [8]); 94.5% (active) in assay [2] (at 50.0 µM). In addition, the growth inhibition is -2% in assay [3] (setting [7]); -3% in assay [3] (setting [8]); 94.5% (active) in assay [3] (at 50.0 µM); 0% in assay [4] (setting [7]); -1% in assay [4] (setting [8]); 92.7% (active) in assay [4] (at 50.0 µM). The growth inhibition was 2% in assay [5] (setting [7]); -2% in assay [5] (setting [8]); 93.3% (active) in assay [5] (at 50.0 µM); 1% in assay [6] (setting [7]); -4% in assay [6] (setting [8]); -68.3% in assay [6] (at 50.0 µM).

Regarding `Oc1c(N(Cc2ccccc2)Cc2ccccc2)ccc2cccnc12`, the growth inhibition in assay [1] (setting [7]) is -2%; in assay [1] (setting [8]) it was 96% (active); in assay [1] (at 50.0 µM), 98.4% (active); in assay [2] (setting [7]) it was -15%; in assay [2] (setting [8]), 96% (active); in assay [2] (at 50.0 µM) it was 98.5% (active). The growth inhibition is -1% in assay [3] (setting [7]); 97% (active) in assay [3] (setting [8]); 98.6% (active) in assay [3] (at 50.0 µM); -15% in assay [4] (setting [7]); 95% (active) in assay [4] (setting [8]); 96.2% (active) in assay [4] (at 50.0 µM). Also, the growth inhibition in assay [5] (setting [7]) was -8%; in assay [5] (setting [8]) it was 97% (active); in assay [5] (at 50.0 µM) it was 98.8% (active); in assay [6] (setting [7]) it was 1%; in assay [6] (setting [8]), 96% (active); in assay [6] (at 50.0 µM), 98% (active).

Regarding `C/C(=N\NC(=S)Nc1ccc([N+](=O)[O-])cc1)c1nc2ncccc2[nH]1`, the growth inhibition is -8% in assay [1] (setting [7]); 71% (active) in assay [1] (setting [8]); 72.3% (active) in assay [1] (at 50.0 µM); -22% in assay [2] (setting [7]); 89% (active) in assay [2] (setting [8]); 61% in assay [2] (at 50.0 µM). Also, the growth inhibition in assay [3] (setting [7]) was -14%; in assay [3] (setting [8]), 70% (active); in assay [3] (at 50.0 µM) it was 62.2%; in assay [4] (setting [7]) it was 5%; in assay [4] (setting [8]), 93% (active); in assay [4] (at 50.0 µM) it was 67.2%. Besides, the growth inhibition in assay [5] (setting [7]) was -35%; in assay [5] (setting [8]), 95% (active); in assay [5] (at 50.0 µM) it was 75.5% (active); in assay [6] (setting [7]), 4%; in assay [6] (setting [8]), 92% (active); in assay [6] (at 50.0 µM), 60.1%.

For the origin of these results see PubChem BioAssay (NCI).
